# PubChem BioAssay AID1159580 (chemical genetic matrix, 2015)
# Where “and” joins values, the source holds several entries; their conditions need not be identical. Equal values may be shown once. Screen size: about 5,500 compounds; about 2,000 (36%) were called active. Not shown: some 18% with an inconclusive outcome. Rule as the data show it: active = normalized growth mostly below about 0.91 (no sharp cut-off); inconclusive = no clear call, values can overlap the other calls; inactive = mostly above about 0.92. This is one part of the list.
# Test: chemical genetic growth profiling, strain panel (AID 1159580);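 also: tested at 20 µM; growth read once vehicle control cultures reached saturation at 30 °C; 1 = growth at the plate median or of vehicle wells; lower values mean less growth of the strain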
# Details: S. cerevisiae deletion strains, growth OD
structure (smiles),measurement,setting,value
O=C(OC[C@H]1O[C@H](OC(=O)c2cc(O)c(O)c(OC(=O)c3cc(O)c(O)c(O)c3)c2)[C@H](OC(=O)c2cc(O)c(O)c(OC(=O)c3cc(O)c(O)c(O)c3)c2)[C@@H](OC(=O)c2cc(O)c(O)c(OC(=O)c3cc(O)c(O)c(O)c3)c2)[C@@H]1OC(=O)c1cc(O)c(O)c(OC(=O)c2cc(O)c(O)c(O)c2)c1)c1cc(O)c(O)c(OC(=O)c2cc(O)c(O)c(O)c2)c1,normalized growth,"locus YAL013W, strain DEP1, stronger effect = lower value",0.088 (active)
same,normalized growth,"locus YAL021C, strain ccr4, stronger effect = lower value",0.273 (active)
same,normalized growth,"locus YAL026C, strain drs2, stronger effect = lower value",0.572 (active)
same,normalized growth,"locus YAL030W, strain snc1, stronger effect = lower value",0.889 (active)
same,normalized growth,"locus YBL061C, strain skt5, stronger effect = lower value",0.68 (active)
same,normalized growth,"locus YBR009C, strain hhf1, stronger effect = lower value",0.788 (active)
same,normalized growth,"locus YBR021W, strain FUR4, stronger effect = lower value",0.148 (active)
same,normalized growth,"locus YBR023C, strain chs3, stronger effect = lower value",0.537 (active)
same,normalized growth,"locus YBR171W, strain sec66, stronger effect = lower value",0.931 (inactive)
same,normalized growth,"locus YBR229C, strain ROT2, stronger effect = lower value",0.0601 (active)
same,normalized growth,"locus YBR231C, strain swc5, stronger effect = lower value",0.581 (active)
same,normalized growth,"locus YBR279W, strain paf1, stronger effect = lower value",0.686 (active)
same,normalized growth,"locus YCL011C, strain gbp2, stronger effect = lower value",0.782 (active)
same,normalized growth,"locus YCL016C, strain dcc1, stronger effect = lower value",0.735 (active)
same,normalized growth,"locus YCL029C, strain bik1, stronger effect = lower value",0.0912 (active)
same,normalized growth,"locus YCL061C, strain MRC1, stronger effect = lower value",0.759 (active)
same,normalized growth,"locus YCL069W, strain vba3, stronger effect = lower value",0.8 (active)
same,normalized growth,"locus YCR088W, strain abp1, stronger effect = lower value",0.834 (active)
same,normalized growth,"locus YDL005C, strain med2, stronger effect = lower value",1.02 (inactive)
same,normalized growth,"locus YDL035C, strain GPR1, stronger effect = lower value",0.0826 (active)
same,normalized growth,"locus YDL040C, strain nat1, stronger effect = lower value",0.824 (active)
same,normalized growth,"locus YDL074C, strain BRE1, stronger effect = lower value",0.148 (active)
same,normalized growth,"locus YDL101C, strain DUN1, stronger effect = lower value",0.0829 (active)
same,normalized growth,"locus YDL134C, strain PPH21, stronger effect = lower value",0.0788 (active)
same,normalized growth,"locus YDL185W, strain tfp1, stronger effect = lower value",0.0903 (active)
same,normalized growth,"locus YDL192W, strain arf1, stronger effect = lower value",0.0892 (active)
same,normalized growth,"locus YDR001C, strain nth1, stronger effect = lower value",0.998 (inactive)
same,normalized growth,"locus YDR069C, strain doa4, stronger effect = lower value",0.524 (active)
same,normalized growth,"locus YDR101C, strain arx1, stronger effect = lower value",0.0922 (active)
same,normalized growth,"locus YDR137W, strain rgp1, stronger effect = lower value",0.327 (active)
same,normalized growth,"locus YDR150W, strain NUM1, stronger effect = lower value",0.0891 (active)
same,normalized growth,"locus YDR159W, strain sac3, stronger effect = lower value",0.66 (active)
same,normalized growth,"locus YDR162C, strain NBP2, stronger effect = lower value",0.079 (active)
same,normalized growth,"locus YDR195W, strain ref2",0.839 (active)
same,normalized growth,"locus YDR297W, strain sur2, stronger effect = lower value",0.823 (active)
same,normalized growth,"locus YDR318W, strain mcm21, stronger effect = lower value",0.0987 (active)
same,normalized growth,"locus YDR334W, strain swr1, stronger effect = lower value",0.632 (active)
same,normalized growth,"locus YDR335W, strain msn5, stronger effect = lower value",0.747 (active)
same,normalized growth,"locus YDR388W, stronger effect = lower value",0.0902 (active)
same,normalized growth,"locus YDR392W, strain spt3, stronger effect = lower value",0.742 (inactive)
same,normalized growth,"locus YDR502C, strain sam2, stronger effect = lower value",0.101 (active)
same,normalized growth,"locus YEL003W, strain gim4, stronger effect = lower value",0.748 (active)
same,normalized growth,"locus YEL037C, strain rad23, stronger effect = lower value",0.771 (active)
same,normalized growth,"locus YEL061C, strain CIN8 (second series), stronger effect = lower value",0.926 (inactive)
same,normalized growth,"locus YEL061C, strain CIN8, stronger effect = lower value",0.0806 (active)
same,normalized growth,"locus YER015W, strain faa2, stronger effect = lower value",0.531 (active)
same,normalized growth,"locus YER016W, strain bim1, stronger effect = lower value",0.8 (active)
same,normalized growth,"locus YER110C, stronger effect = lower value",0.111 (active)
same,normalized growth,"locus YER111C, strain swi4, stronger effect = lower value",0.404 (active)
same,normalized growth,"locus YER155C, strain BEM2 (second series), stronger effect = lower value",0.99 (inactive)
same,normalized growth,"locus YER155C, strain BEM2, stronger effect = lower value",0.112 (active)
same,normalized growth,"locus YER167W, strain BCK2, stronger effect = lower value",0.0894 (active)
same,normalized growth,"locus YFR010W, strain ubp6, stronger effect = lower value",0.701 (active)
same,normalized growth,"locus YGL078C, strain dbp3, stronger effect = lower value",0.0891 (active)
same,normalized growth,"locus YGL086W, strain mad1, stronger effect = lower value",0.0871 (active)
same,normalized growth,"locus YGL167C, strain pmr1, stronger effect = lower value",0.724 (active)
same,normalized growth,"locus YGL173C, strain kem1, stronger effect = lower value",0.54 (active)
same,normalized growth,"locus YGL227W, strain vid30, stronger effect = lower value",1 (inactive)
same,normalized growth,"locus YGL240W, strain doc1, stronger effect = lower value",0.979 (inactive)
same,normalized growth,"locus YGL248W, strain PDE1, stronger effect = lower value",0.0713 (active)
same,normalized growth,"locus YGL253W, strain hxk2, stronger effect = lower value",0.796 (active)
same,normalized growth,"locus YGR078C, strain PAC10, stronger effect = lower value",0.084 (active)
same,normalized growth,"locus YGR135W, strain pre9, stronger effect = lower value",0.0994 (active)
same,normalized growth,"locus YGR229C, strain SMI1, stronger effect = lower value",0.102 (active)
same,normalized growth,"locus YGR252W, strain gcn5, stronger effect = lower value",0.231 (active)
same,normalized growth,"locus YHR013C, strain ard1, stronger effect = lower value",0.597 (active)
same,normalized growth,"locus YHR027C, strain rpn1, stronger effect = lower value",0.455 (active)
same,normalized growth,"locus YHR030C, strain SLT2, stronger effect = lower value",0.0838 (active) and 1.05 (inactive)
same,normalized growth,"locus YHR079C, strain IRE1 (second series), stronger effect = lower value",0.0958 (active)
same,normalized growth,"locus YHR079C, strain IRE1, stronger effect = lower value",1.05 (inactive)
same,normalized growth,"locus YHR094C, strain hxt1, stronger effect = lower value",0.0909 (active)
same,normalized growth,"locus YHR129C, strain ARP1, stronger effect = lower value",0.105 (active)
same,normalized growth,"locus YHR142W, strain chs7, stronger effect = lower value",0.535 (active)
same,normalized growth,"locus YHR200W, strain rpn10, stronger effect = lower value",0.0922 (active)
same,normalized growth,"locus YIL066C, strain RNR3, stronger effect = lower value",0.0729 (active)
same,normalized growth,"locus YIL073C, strain SPO22, stronger effect = lower value",0.167 (active)
same,normalized growth,"locus YIL125W, strain kgd1, stronger effect = lower value",0.0846 (active)
same,normalized growth,"locus YIR030C, strain dcg1, stronger effect = lower value",0.0869 (active)
same,normalized growth,"locus YJL092W, strain hpr5, stronger effect = lower value",0.866 (active)
same,normalized growth,"locus YJL095W, strain BCK1 (second series), stronger effect = lower value",0.789 (active)
same,normalized growth,"locus YJL095W, strain BCK1, stronger effect = lower value",0.0975 (active) and 1.03 (inactive)
same,normalized growth,"locus YJL115W, strain asf1, stronger effect = lower value",0.979 (inactive)
same,normalized growth,"locus YJL129C, strain trk1, stronger effect = lower value",0.872 (inactive)
same,normalized growth,"locus YJL134W, strain LCB3, stronger effect = lower value",0.0741 (active)
same,normalized growth,"locus YJL154C, strain vps35, stronger effect = lower value",0.965 (inactive)
same,normalized growth,"locus YJL164C, strain tpk1, stronger effect = lower value",0.781 (active)
same,normalized growth,"locus YJL166W, strain qcr8, stronger effect = lower value",0.839 (active)
same,normalized growth,"locus YJL168C, strain set2, stronger effect = lower value",0.087 (active)
same,normalized growth,"locus YJL187C, strain SWE1 (second series), stronger effect = lower value",0.0725 (active)
same,normalized growth,"locus YJR043C, strain POL32, stronger effect = lower value",0.101 (active)
same,normalized growth,"locus YJR066W, strain TOR1, stronger effect = lower value",0.967 (inactive)
